Screening results deposited in PubChem by Sanford-Burnham Center for Chemical Genomics.
NLRP3 yeast inh – NALP3 inflammasome inhibitors in reconstituted yeast, primary screen, luminescence, uHTS | inhibition, % at 10 µM | AID 2825, 2010 | Yeast reconstituted NLRP3/ASC/caspase-1, beta-gal luminescence, 24 h | 330,000 compounds, 0.39% hits;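 active means inhibition of 50% or more; inactive means inhibition below 50%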;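 further: plate controls were induced DMSO wells for no effect and uninduced yeast grown without galactose for full effect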
tim23-1 inh – growth inhibitors of tim23-1 mutant yeast, primary screen, luminescence, uHTS; S. cerevisiae tim23-1 growth, BacTiter-Glo luminescence, 24 h; inhibition, % at 20 µM; 330,000 compounds, 1.3% hits; AID 463212, 2010;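 active means growth inhibition of the mutant yeast at or above 50%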;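 further: temperature-sensitive mutant grown at 25 °C; plate controls were DMSO-treated mutant yeast for no effect and medium wells lacking yeast for full effect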
TIM10 inh – growth inhibitors of isogenic TIM10 control yeast, primary screen, counter-screen for tim10-1 yeast inhibitor project, luminescence, uHTS; S. cerevisiae TIM10 strain growth, BacTiter-Glo luminescence, 24 h; inhibition, % at 10 µM; 330,000 compounds, 1.4% hits;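 active means inhibition of 40% or more at the single tested concentration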;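 further: wild-type TIM10 isogenic control strain grown at permissive 25 °C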
tim10-1 inh – growth inhibitors of tim10-1 mutant yeast, primary screen, luminescence, uHTS | S. cerevisiae tim10-1 ts strain growth, BacTiter-Glo, 24 h | inhibition, % at 20 µM | 330,000 compounds, 2.2% hits | AID 463190, 2010;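 active means inhibition of at least 40%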;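 further: mutant grown at 25 °C; 0% = DMSO wells with yeast and 100% = wells holding no yeast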
NALP1 inh – NALP1 inflammasome inhibitors in reconstituted yeast, colorimetric, S. cerevisiae, triplicate retest | AID 2071, 2009 | 280,000 compounds, 0.61% hits | S. cerevisiae NALP1/ASC/caspase-1 growth, X-gal OD620, 72 h | inhibition, % at 10 µM; in the data active means inhibition mostly above about 24%, no sharp cut-off; inactive means mostly below about 32%
tim10-1 conf – growth inhibitors of tim10-1 mutant yeast, confirmation, single concentration, luminescence, S. cerevisiae. S. cerevisiae tim10-1 ts strain growth, BacTiter-Glo, 24 h. inhibition, % at 20 µM. shares compounds with tim10-1 inh. 7,400 compounds, 56% hits. AID 463213, 2010;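 active means inhibition of yeast growth at or above a set limit in either of two repeat tests at 20 µM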;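 further: tim10-1 mutant grown at permissive 25 °C to find synthetic lethal compounds; 0% = DMSO yeast wells and 100% = medium wells without yeast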
* hit, by the source's call. An excerpt weighted towards active compounds, which were near 4% of everything screened.

What do the screens show for `CCN(C(=O)CSc1nnc2c3ccccc3n(CC)c2n1)C1CCS(=O)(=O)C1` (stereo not given)?
NLRP3 yeast inh: 0; tim23-1 inh: 11; TIM10 inh: 8; tim10-1 inh: 3; NALP1 inh: 13

Results for CSCCC(N=C1NS(=O)(=O)c2ccccc21)C(=O)NCCc1ccccc1 (stereo not given) ?
NLRP3 yeast inh: 9; tim23-1 inh: -3; TIM10 inh: -9; tim10-1 inh: -5; NALP1 inh: 4

What do the screens show for `COc1ccc2cc(C(=O)N3CCc4ccccc43)[nH]c2c1`?
NLRP3 yeast inh: 35; tim23-1 inh: 15; TIM10 inh: 1; tim10-1 inh: 14; NALP1 inh: 3

What do the screens show for `CC(C)(C)c1ccc(NC(=O)CNC2CCCc3ccccc32)cc1` (stereo not given)?
NLRP3 yeast inh: 13; tim23-1 inh: 7; TIM10 inh: 22; tim10-1 inh: 42*; NALP1 inh: 30; tim10-1 conf: 16

What do the screens show for `COc1ccccc1-c1c(C)nn2c(N3CCC(C(N)=O)CC3)cc(C)nc12`?
NLRP3 yeast inh: 7; tim23-1 inh: 7; TIM10 inh: -1; tim10-1 inh: 8; NALP1 inh: 37

Results for CO/N=C/c1ccc(N2CCN(C(=O)c3cccc(C(F)(F)F)c3)CC2)c([N+](=O)[O-])c1 ?
NLRP3 yeast inh: 18; tim23-1 inh: 28; TIM10 inh: 27; tim10-1 inh: 41*; NALP1 inh: 39; tim10-1 conf: 26

How did CCN=C1S/C(=C/c2ccc(-c3ccc(F)cc3)o2)C(=O)N1CC do in these assays?
NLRP3 yeast inh: 13; tim23-1 inh: 22; TIM10 inh: 5; tim10-1 inh: 45*; NALP1 inh: 12; tim10-1 conf: 29*

What do the screens show for `COc1ccc(/C=C/C(=O)c2cc(F)ccc2OC(=O)c2ccccc2C)cc1OC`?
NLRP3 yeast inh: 15; tim23-1 inh: 30; TIM10 inh: 20; tim10-1 inh: 41*; NALP1 inh: 28; tim10-1 conf: 20

What do the screens show for `COc1cccc(NC(=O)C2CC2)c1`?
NLRP3 yeast inh: 16; tim23-1 inh: 34; TIM10 inh: -5; tim10-1 inh: 11

Results for CCOC(=O)[C@@H]1[C@H]2COc3ccccc3[C@H]2N2C(=O)N(c3ccc(Cl)cc3)C(=O)[C@@]12C ?
NLRP3 yeast inh: -4; tim23-1 inh: 38; TIM10 inh: 4; tim10-1 inh: 14; NALP1 inh: 5

How did CCOc1ccc(NC(=S)Nc2ccc(OCc3ccccc3)cc2)cc1 do in these assays?
NLRP3 yeast inh: 25; tim23-1 inh: 3; TIM10 inh: 5; tim10-1 inh: 10; NALP1 inh: -7

How did O=C(Cc1ncc(C(F)(F)F)cc1Cl)N1CCN(c2cccc(Cl)c2)CC1 do in these assays?
NLRP3 yeast inh: 14; tim23-1 inh: 7; TIM10 inh: 0; tim10-1 inh: 43*; NALP1 inh: 34; tim10-1 conf: 9

What do the screens show for `CCN(CC)CCN(C(=O)c1ccc2c(c1)CCCC2)c1nc2ccc(OC)cc2s1`?
NLRP3 yeast inh: 25; tim23-1 inh: 34; TIM10 inh: 22; tim10-1 inh: 52*; NALP1 inh: 28; tim10-1 conf: 36*

What do the screens show for `O=[N+]([O-])c1cc(CN2CCCC2)c2cccnc2c1O`?
NALP1 inh: 13

What do the screens show for `FC(F)(F)c1ccc(N2CCN(c3cc(-c4ccccc4)nc4ncnn34)CC2)nc1`?
NLRP3 yeast inh: 18; tim23-1 inh: 31; TIM10 inh: 35; tim10-1 inh: 45*; NALP1 inh: -4; tim10-1 conf: 27

How did Cc1ccc(C(=O)COC(=O)C2CC(=O)N(c3nc(-c4ccccc4)cs3)C2)cc1 (stereo not given) do in these assays?
NLRP3 yeast inh: 15; tim23-1 inh: 11; TIM10 inh: 31; tim10-1 inh: 40*; NALP1 inh: -11; tim10-1 conf: 29

What do the screens show for `CCOc1cc(/C=C2\C(=O)ON=C2c2ccccc2)cc(Br)c1O`?
NLRP3 yeast inh: 19; tim23-1 inh: 48; TIM10 inh: 12; tim10-1 inh: 45*; NALP1 inh: 18; tim10-1 conf: 30*

How did Cc1cc(-c2ccccc2)n[nH]1 do in these assays?
NLRP3 yeast inh: 3; tim23-1 inh: 10; TIM10 inh: -7; tim10-1 inh: 8; NALP1 inh: 0

Results for COc1ccccc1N1CCN(C(=O)c2cc(-c3ccc(F)cc3)[nH]c2C)CC1 ?
NLRP3 yeast inh: 11; tim23-1 inh: 40; TIM10 inh: 14; tim10-1 inh: 43*; NALP1 inh: 8; tim10-1 conf: 41*

How did O=C(Nc1nc2ccccc2n1CCN1CCOCC1)c1cn(-c2ccccc2)nc1-c1ccccc1 do in these assays?
NLRP3 yeast inh: 11; tim23-1 inh: 40; TIM10 inh: 39; tim10-1 inh: 42*; NALP1 inh: 15; tim10-1 conf: 32*

How did O=C(CN1C(=O)COc2ccccc21)NCCCN1CCOCC1 do in these assays?
NLRP3 yeast inh: 10; tim23-1 inh: 2; TIM10 inh: -10; tim10-1 inh: -16; NALP1 inh: 24

What do the screens show for `CC(=O)c1ccc(S(=O)(=O)Nc2cccc(-n3cnnn3)c2)cc1`?
NLRP3 yeast inh: 15; tim23-1 inh: -6; TIM10 inh: 1; tim10-1 inh: -13; NALP1 inh: 2

What do the screens show for `CCCN(CC(=O)Nc1ccccc1C)C(=O)COc1c(Cl)cccc1Cl`?
NLRP3 yeast inh: 32; tim23-1 inh: 12; TIM10 inh: 0; tim10-1 inh: 9

What do the screens show for `COCCN(C(=O)CCC(=O)Nc1cc(C)on1)C(C(=O)NC1CCCC1)c1ccc(C(C)C)cc1` (stereo not given)?
NLRP3 yeast inh: 25; tim23-1 inh: 5; TIM10 inh: 6; tim10-1 inh: 6; NALP1 inh: -5

What do the screens show for `O=C(c1ccc([N+](=O)[O-])cc1)N1CCN(C2=NS(=O)(=O)c3ccccc32)CC1`?
NLRP3 yeast inh: -4; tim23-1 inh: 16; TIM10 inh: 3; tim10-1 inh: 3; NALP1 inh: 4

How did CC(=O)NCCn1c(SCc2ccccc2C)nc2ccccc2c1=O do in these assays?
NLRP3 yeast inh: 10; tim23-1 inh: 34; TIM10 inh: 13; tim10-1 inh: 22; NALP1 inh: 4

How did Cc1nnc(SCc2cc(=O)oc3ccc4ccccc4c23)n1Cc1ccccc1 do in these assays?
NLRP3 yeast inh: 8; tim23-1 inh: 44; TIM10 inh: 15; tim10-1 inh: 46*; NALP1 inh: 37; tim10-1 conf: 24

How did CCOC(=O)C1CSc2[nH]c(=O)sc2C1c1ccccc1 (stereo not given) do in these assays?
NLRP3 yeast inh: 10; tim23-1 inh: 37; TIM10 inh: 21; tim10-1 inh: 40; NALP1 inh: -11; tim10-1 conf: 16
